Measurements as given in PubChem BioAssay AID588352 (The Scripps Research Institute Molecular Screening Center, 2011).
Among all 360,000 compounds or so, about 620 (0.17%) were called active.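 Rule for the calls: active = inhibition above a per-campaign cutoff, the mean of all compounds plus 3 SD (cut at about 60% in these data); inactive = the rest.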 Only a selection was taken, and actives are over-represented in it overall.

target: Nuclear receptor coactivator 3 (Homo sapiens) (UniProt Q9Y6Q9); test: NCOA3 GAL4-fusion reporter inhibition – cell-based, luminescence, primary screen (AID 588352); conditions: HEK293 GAL4-SRC3 luciferase reporter, at 3.6 µM, stronger effect = higher value;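 note: 0% = DMSO-treated cells and 100% = gossypol-treated cells at 36 µM; higher means less SRC3-driven luciferase light from the GAL4 reporter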
Sequence (Q9Y6Q9 whole entry, looked up, the tested form may be a part): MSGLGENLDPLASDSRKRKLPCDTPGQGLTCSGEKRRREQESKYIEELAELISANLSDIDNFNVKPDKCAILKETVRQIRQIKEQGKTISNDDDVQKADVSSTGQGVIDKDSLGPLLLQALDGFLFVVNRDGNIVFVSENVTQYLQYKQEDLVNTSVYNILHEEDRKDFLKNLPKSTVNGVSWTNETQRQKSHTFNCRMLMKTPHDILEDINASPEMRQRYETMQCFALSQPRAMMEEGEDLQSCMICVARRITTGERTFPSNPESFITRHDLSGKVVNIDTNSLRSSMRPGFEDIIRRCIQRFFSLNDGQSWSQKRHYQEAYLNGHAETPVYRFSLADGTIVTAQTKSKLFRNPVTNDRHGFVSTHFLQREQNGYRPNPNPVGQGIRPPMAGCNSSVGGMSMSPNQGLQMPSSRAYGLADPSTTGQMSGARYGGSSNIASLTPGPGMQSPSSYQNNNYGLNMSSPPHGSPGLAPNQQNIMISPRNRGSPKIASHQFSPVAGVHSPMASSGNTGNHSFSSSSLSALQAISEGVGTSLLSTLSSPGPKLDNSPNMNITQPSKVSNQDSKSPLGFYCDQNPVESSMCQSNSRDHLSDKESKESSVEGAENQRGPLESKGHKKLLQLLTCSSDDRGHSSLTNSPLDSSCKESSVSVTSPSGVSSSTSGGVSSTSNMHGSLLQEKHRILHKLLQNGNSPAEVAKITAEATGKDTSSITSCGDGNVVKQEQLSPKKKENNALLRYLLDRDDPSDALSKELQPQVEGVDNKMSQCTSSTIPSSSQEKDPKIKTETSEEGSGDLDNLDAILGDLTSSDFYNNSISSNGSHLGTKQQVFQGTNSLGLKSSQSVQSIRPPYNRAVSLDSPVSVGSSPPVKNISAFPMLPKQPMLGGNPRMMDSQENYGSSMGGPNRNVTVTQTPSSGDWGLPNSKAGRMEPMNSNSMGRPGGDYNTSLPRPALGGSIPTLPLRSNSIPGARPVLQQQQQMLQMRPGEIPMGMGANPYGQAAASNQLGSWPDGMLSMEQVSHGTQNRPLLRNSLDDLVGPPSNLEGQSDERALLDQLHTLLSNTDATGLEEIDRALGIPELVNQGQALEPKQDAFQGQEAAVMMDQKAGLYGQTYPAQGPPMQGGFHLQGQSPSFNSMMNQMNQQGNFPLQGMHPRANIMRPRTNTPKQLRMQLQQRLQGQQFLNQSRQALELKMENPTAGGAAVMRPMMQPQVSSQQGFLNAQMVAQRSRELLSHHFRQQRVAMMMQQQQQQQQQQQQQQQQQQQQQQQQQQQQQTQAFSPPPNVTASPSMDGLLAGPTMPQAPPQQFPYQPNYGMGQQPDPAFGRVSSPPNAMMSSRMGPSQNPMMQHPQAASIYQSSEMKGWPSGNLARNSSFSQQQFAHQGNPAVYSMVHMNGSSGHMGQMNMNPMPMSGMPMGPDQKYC

Structure (SMILES)	inhibition
COCCn1cnc2c1c(=O)n(Cc1ccc(Br)cc1)c(=O)n2Cc1ccccc1	-1.52% (inactive)
C=CCn1c(C)cc(C2=NNC(=NCC)SC2)c1C	86% (active)
Cc1ccsc1C1C(C#N)=C(N)OC2=C1C(=O)CC(C)C2 (configuration not stated)	-1.41% (inactive)
O=C(Nc1ccon1)c1nc[nH]c1C(=O)NCc1ccccc1	63% (active)
Cc1ccsc1C(=O)OCC(=O)c1cc(C)n(CC2CCCO2)c1C (configuration not stated)	80.6% (active)
CC1CCCCC1NC(=O)c1cc(=O)[nH]c2ccccc12 (configuration not stated)	9.65% (inactive)
CN(CC(=O)Nc1c(Cl)cccc1Cl)C(=O)CC1OC(=O)c2ccccc21 (configuration not stated)	12.4% (inactive)
COc1ccc(OCCCCN2CCC(C)CC2)cc1	-47.3% (inactive)
Cc1cccc(N2CCN(C(=O)COCc3cc(-c4ccc5c(c4)OCO5)on3)CC2)c1C	-10.1% (inactive)
COc1ccc(OC)c(Nc2nc3ccccc3n3cnnc23)c1	9.44% (inactive)
OCCCNc1nccc(-c2cc(Nc3cccc(Cl)c3)ncn2)n1	90.9% (active)
COc1cc(NC(=S)NNC(=O)CC(C)C)c(OC)cc1Cl	17.8% (inactive)
C/C(=C\c1ccccc1)C1NC(=O)c2c(sc3c2CCCC3)N1 (configuration not stated)	21.8% (inactive)
C=CCSc1nnc(Cn2c(=O)sc3ccccc32)n1C	5.67% (inactive)
CCOC(=O)c1csc(CCNC(=O)c2oc3c(Cl)cc(C)cc3c2C)n1	-12.1% (inactive)
CC(NC(=O)CCCC1CCCCC1)c1ccc(S(N)(=O)=O)cc1 (configuration not stated)	4.7% (inactive)
COc1ccc(OC)c(Cc2cnc3nc(N)nc(N)c3c2C)c1	63.7% (active)
C[C@@H]1CN([C@H](C)CO)C(=O)c2cc(-c3ccc(F)cc3)cnc2O[C@H]1CN(C)C(=O)c1ccc(F)cc1	-2.15% (inactive)
CC(C)CC[n+]1ccn(C2=C([O-])c3ccccc3C(=O)/C2=N\S(=O)(=O)c2ccccc2)c1	-4.74% (inactive)
CCCN(CCC)S(=O)(=O)c1ccc(C(=O)N2CC3CCC(CC3)C2)cc1	21.3% (inactive)
CC(OC(=O)c1ccc(NS(=O)(=O)c2ccc3[nH]c(=O)[nH]c3c2)cc1)C(=O)Nc1cccc(Cl)c1Cl (configuration not stated)	4.52% (inactive)
O=C(COc1ccc(S(=O)(=O)NCCc2ccccc2)cc1)N1CCCC1	15.7% (inactive)
CCn1c(NC(=O)c2nn(C)cc2Br)nc2ccccc21	9.26% (inactive)

Structure (SMILES)	inhibition
CC1(C)CC(=O)C=C(c2ccc(Cl)c(C(F)(F)F)c2)C1	-9.95% (inactive)
CC1(C(=O)O)CCC(C(=O)Nc2ccc(Cl)c(Cl)c2)C1(C)C (configuration not stated)	7.83% (inactive)
CCc1nc2ccc(C(=O)NCc3ccc(OC)cc3)cn2c1N(CC)Cc1cccc(Br)c1	0.61% (inactive)
COc1cccc(OC)c1C(=O)OCC(=O)/C(C#N)=C(\C)N	7.58% (inactive)
Cc1cc(C)nc(SCc2nnc(SCC(=O)OC3CCCCC3)o2)n1	-10.7% (inactive)
COc1ccc(C(CNC(=O)c2cccc(S(=O)(=O)Nc3ccc(Br)cc3)c2)N(C)C)cc1 (configuration not stated)	1.78% (inactive)
COc1ccc(CCNC(=O)CCc2cn(C)c3ccccc23)c(OC)c1	-10.8% (inactive)
COCc1cc(=O)n2[nH]c(C)c(-c3ccccc3)c2n1	3.15% (inactive)
Cc1ccc(CC(=O)Nc2ccc(OC(F)F)c(Cl)c2)cc1C	1.82% (inactive)
COc1ccc(NC2CCCN(C(=O)c3ccccc3-c3ncc[nH]3)C2)cc1 (configuration not stated)	-11.7% (inactive)
COc1ccc(S(=O)(=O)NCC(=O)NC2CC2)cc1OC	-59% (inactive)
O=C(NNS(=O)(=O)Cc1ccccc1)c1ccc([N+](=O)[O-])cc1	-12.1% (inactive)
O=C1c2ccncc2C(=O)N1C1CCCCC1	-19.6% (inactive)
COc1c(F)c(F)c(C(=O)O)c(Nc2ccccc2C)c1F	3.91% (inactive)
O=C(OC12CC3CC(CC(C3)C1)C2)c1ccc(NCc2cc(O)ccc2O)cc1	74.5% (active)
COc1cccc2c(C)c(C(=O)O)[nH]c12	4.08% (inactive)
CCc1nc2c(OCCOc3ccccc3)cccn2c1N(C)C(=O)c1cccs1	-22.5% (inactive)
Cc1ccccc1/C=C\c1nc(O)c([N+](=O)[O-])c(=O)[nH]1	2.28% (inactive)
COc1cc(NC(=S)N2CCCC(C)C2)cc(OC)c1OC (configuration not stated)	8.3% (inactive)
COc1cc(OC)cc(-c2c(-c3ccc(F)cc3)c3cc(-c4ccc5cc[nH]c5c4)ccc3n2C)c1	7.21% (inactive)
COc1cccc(/C=C(/CC(=O)Nc2ccc(N3CCOCC3)cc2)c2nc3ccccc3s2)c1	7.57% (inactive)
C=CCN(c1ccc(Cl)cc1)S(=O)(=O)c1cccc(C(=O)OCC(=O)N(C)C)c1	16.1% (inactive)
CN(C(=O)Nc1ccc(Cl)cc1)n1cnc2ccccc2c1=O	-6.25% (inactive)

Structure (SMILES)	inhibition
COc1ccc(C(=O)Nc2ccccc2C(=O)N/N=C/c2ccc(O)c(OC)c2)cc1	69.8% (active)
Cc1cccc(-[n+]2c(-c3cccc(Br)c3)[nH]c3nc4ccccc4nc32)c1	18.1% (inactive)
O=C(NCC1(N2CCCCC2)CCCCC1)c1ccc(NS(=O)(=O)c2ccc(F)cc2)cc1	-2.32% (inactive)
CCC(NC(=O)C1CCCC1)c1ccc(C)cc1 (configuration not stated)	-5.79% (inactive)
Cn1sc(=O)c2cc(S(=O)(=O)NC3CC3)ccc21	3.57% (inactive)
N=c1c2c(-c3ccccc3)c(-c3ccccc3)n(Cc3ccccc3)c2ncn1CCCO	62.7% (active)
CCOC(=O)c1c(C)n(C)c2ccc(OC)c(NC(=O)CN3CCC4(CC3)OCCO4)c12	6.95% (inactive)
CC1(C(=O)NS(=O)(=O)c2ccc(C#N)cc2)CCN1C(=O)c1ccc(C2CCCCC2)cc1 (configuration not stated)	8.43% (inactive)
COc1ccc(-c2nc(N)ncc2-c2ccc(Cl)cc2)c(O)c1	1.54% (inactive)
CCc1c(O)nc(SCC(=O)Nc2ccccc2)n(C(C)CC)c1=O (configuration not stated)	-6.38% (inactive)
C=CCOc1ccccc1/C=N/NC(=O)Cc1ccccc1	-4.16% (inactive)
CC[C@H]1CN2CCc3cc(OC)c(OC)cc3[C@@H]2C[C@@H]1C[C@H]1NCCc2cc(OC)c(OC)cc21	94.6% (active)
Cn1cnc(C(F)(F)F)c1-c1ccc([N+](=O)[O-])cc1	9.14% (inactive)
CC(CO)N1CCS(=O)(=O)CC1 (configuration not stated)	19.6% (inactive)
CCOC(=O)c1[nH]cnc1C(=O)NC1CCCCC1	-23% (inactive)
CN(C)c1ccc(NC(=O)c2ccncc2)c2ccccc12	1.55% (inactive)
Cc1cc(=O)oc2cc(OCC3CC(c4ccccc4Cl)=NO3)ccc12 (configuration not stated)	-29.1% (inactive)
CC(C)OC(=O)c1ccc(NCc2cc(O)ccc2O)cc1Cl	-31.6% (inactive)
Cc1c(NC(=O)COC(=O)/C=C/c2cccc(F)c2)c(=O)n(-c2ccccc2)n1C	-6.79% (inactive)
O=S(=O)(NCCc1ccc(Cl)cc1)c1cccs1	14% (inactive)
CCCCCN(C(=O)NC(=O)Nc1cccc(C)c1C)S(C)(=O)=O	-2.15% (inactive)
COc1ccc2c(c1)c(=Cc1ccc(N(C)C)cc1)c1cc(-c3ccccc3)[n+](C)n12	72.6% (active)
COc1ccc(F)cc1C(=O)C1CCCN(C(=O)CCc2ccccn2)C1 (configuration not stated)	14.9% (inactive)

Structure (SMILES)	inhibition
Cc1noc(C)c1C(=O)N1CCC1(C)C(=O)NS(=O)(=O)c1ccc(C#N)cc1 (configuration not stated)	-19.1% (inactive)
COCCn1cnc2c1c(=O)n(CC(=O)NN)c(=O)n2Cc1ccccc1	1.62% (inactive)
CSCCC(=O)N1CCCC(CNC(=O)c2ccccc2Cl)C1 (configuration not stated)	13.3% (inactive)
COc1ccc(C(=O)N2CCCCC2C(=O)Nc2ccc(-n3nc(C)cc3C)cc2)o1 (configuration not stated)	-17.3% (inactive)
Nc1cccc2c1C(=O)N(Cc1nnc(-c3ccccc3Br)o1)C2=O	7.44% (inactive)
O=C(NN=Cc1ccccc1O)NN=Cc1ccccc1O	64.5% (active)
Cc1nc2ccccc2n1CC(O)c1ccccc1 (configuration not stated)	-14% (inactive)
O=S(=O)(Nc1n[nH]c(C(F)(F)F)n1)c1ccccc1	6.01% (inactive)
COc1ccc(NC(=S)N2N=CCC2c2ccccc2)cc1 (configuration not stated)	-88% (inactive)
C=CCOC(=O)C1=C[C@@H](c2ccc3c(c2)OCO3)C[C@@H](OCCCCO)O1	-13.9% (inactive)
CC/C(C)=N/Nc1nc2sc3c(c2c(=O)[nH]1)CC(C)(C)OC3	-4.5% (inactive)
Cc1ccsc1C(=O)OCC(=O)Nc1cccc(F)c1	-16.2% (inactive)
O=C(N/N=C/c1cccc([N+](=O)[O-])c1)C1CC(=O)N(c2ccc(Br)cc2)C1 (configuration not stated)	-0.6% (inactive)
COC(=O)CN1C(=O)[C@H]2[C@@H](C3CC3)N3C(=O)CN(Cc4ccc(-c5ccccc5)cc4)C(=O)[C@@]3(Cc3ccccc3)[C@H]2C1=O	9.14% (inactive)
CC(C)[C@H](NC(=O)N1CC(=O)Nc2ccccc21)C(=O)N[C@@H](Cc1c[nH]c2ccccc12)C(=O)O	11.1% (inactive)
Cc1ccc(C(c2sc3nc(C)nn3c2O)N2CCN(c3ccccc3)CC2)cc1 (configuration not stated)	-21.5% (inactive)
O=C(CC(O)(C(F)(F)F)C(F)(F)F)Nc1ccc(Cl)c(Cl)c1	80% (active)
CCOC1=C2[C@@H](CN(S(=O)(=O)c3ccc(C)cc3)[C@H]2c2ccccc2F)[C@H]2C(=O)N(Cc3ccccc3)C(=O)[C@H]2C1	2.22% (inactive)
CN(C)S(=O)(=O)c1ccc(Oc2ccc(S(=O)(=O)N(C)C)cc2)cc1	25.9% (inactive)
Cc1ccc(/C=N/NC(=O)C2=NNC(c3ccccc3)(c3ccccc3)C2)c(O)c1	65% (active)
COc1ccccc1Cn1c(C)nnc1-c1cnn(C)c1N	19.6% (inactive)
Cc1ccsc1C(=O)OCC(=O)NCCc1ccccc1	-54.7% (inactive)
N#Cc1ccccc1S(=O)(=O)N1CCN(C(=O)c2cc(-c3ccccc3)nn2-c2ccccc2)CC1	4.59% (inactive)
